This note sets out measurements from PMC11006913.

Changes are numbered by the printed parent chain.

What all share (test): PBM; 200 nM protein, PBS
Holding throughout (conditions): dsDNA, one strand shown

The target in experiment [1] is HOXB4 (Homo sapiens, UniProt P17483 148-234).
In experiment [2] the target is T1, VENTX (Homo sapiens, UniProt O95231 78-163, R121Q).
T1 sequence: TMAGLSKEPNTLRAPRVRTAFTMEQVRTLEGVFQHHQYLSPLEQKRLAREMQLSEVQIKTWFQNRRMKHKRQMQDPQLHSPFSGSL

A further experiment addresses ALX4 (Homo sapiens, UniProt Q9H161 200-286).
Experiment [3] has as its target T2, PAX4 (Homo sapiens, UniProt O43316 9-242, R200K).
T2 sequence: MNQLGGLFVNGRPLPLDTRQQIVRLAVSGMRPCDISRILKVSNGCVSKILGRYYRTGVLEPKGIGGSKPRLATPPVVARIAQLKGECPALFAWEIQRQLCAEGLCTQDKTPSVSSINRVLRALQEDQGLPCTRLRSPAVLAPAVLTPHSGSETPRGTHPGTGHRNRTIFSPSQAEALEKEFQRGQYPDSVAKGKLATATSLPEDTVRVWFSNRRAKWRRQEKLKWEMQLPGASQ

Experiment [4] addresses PRRX1 (Homo sapiens, UniProt P54821 80-166, F113S).
The target in experiment [5] is T3, VENTX (Homo sapiens, UniProt O95231 78-163, Y115F).
T3 sequence: T1 sequence with Y38F, Q44R

The target of experiment [6] is T4, PAX4 (Homo sapiens, UniProt O43316 9-242).
T4 sequence: T2 sequence with K192R

Experiment [7] addresses HOXA2 (Homo sapiens, UniProt O43364 129-215, R185T).
Experiment [8] concerns the target HOXA4 (Homo sapiens, UniProt Q00056 201-287, R217L).
Experiment [9] addresses HOXB4 (Homo sapiens, UniProt P17483 148-234, V174I).
The target in experiment [10] is T5, PAX4 (Homo sapiens, UniProt O43316 9-242, R200Q).
T5 sequence: T2 sequence with K192Q

Experiment [11] has as its target HOXA2 (Homo sapiens, UniProt O43364 129-215, R185K).
The target of experiment [12] is T6, PAX4 (Homo sapiens, UniProt O43316 9-242, F177V).
T6 sequence: T2 sequence with F169V, K192R

Experiment [13] addresses MSX2 (Homo sapiens, UniProt P35548 130-214).
Experiment [14] concerns the target T7, PAX4 (Homo sapiens, UniProt O43316 9-242, F177Y).
T7 sequence: T2 sequence with F169Y, K192R

The target of experiment [15] is MSX2 (Homo sapiens, UniProt P35548 130-214, F161Y).
For experiment [16], the target named is VAX1 (Homo sapiens, UniProt Q5SQQ9 86-172, T142I).
Experiment [17] deals with HOXA4 (Homo sapiens, UniProt Q00056 201-287, W262F).
The target of experiment [18] is PRRX1 (Homo sapiens, UniProt P54821 80-166).
For experiment [19], the target named is VAX1 (Homo sapiens, UniProt Q5SQQ9 86-172, K157R).
Sequence of VAX1 (Homo sapiens, UniProt Q5SQQ9 86-172, K157R) (Q5SQQ9 86-172 K157R): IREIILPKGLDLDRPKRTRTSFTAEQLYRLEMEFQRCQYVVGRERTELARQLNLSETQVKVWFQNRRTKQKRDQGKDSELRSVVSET

Sequence of MSX2 (Homo sapiens, UniProt P35548 130-214) (P35548 130-214): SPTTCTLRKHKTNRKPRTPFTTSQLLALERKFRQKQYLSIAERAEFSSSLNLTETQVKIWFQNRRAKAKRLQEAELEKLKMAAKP
Sequence of PRRX1 (Homo sapiens, UniProt P54821 80-166, F113S) (P54821 80-166 F113S): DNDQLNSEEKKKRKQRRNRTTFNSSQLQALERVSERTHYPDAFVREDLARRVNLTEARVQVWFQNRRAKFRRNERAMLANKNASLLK
Sequence of VAX1 (Homo sapiens, UniProt Q5SQQ9 86-172, T142I) (Q5SQQ9 86-172 T142I): as the sequence (Q5SQQ9 86-172 K157R) above, with T57I, R72K counted along it
Sequence of HOXB4 (Homo sapiens, UniProt P17483 148-234, V174I) (P17483 148-234 V174I): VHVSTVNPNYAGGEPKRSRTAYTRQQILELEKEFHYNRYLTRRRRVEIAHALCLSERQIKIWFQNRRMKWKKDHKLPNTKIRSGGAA
Sequence of MSX2 (Homo sapiens, UniProt P35548 130-214, F161Y) (P35548 130-214 F161Y): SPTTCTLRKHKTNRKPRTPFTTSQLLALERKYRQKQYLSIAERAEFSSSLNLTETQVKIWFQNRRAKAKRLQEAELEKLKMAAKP
Sequence of HOXA2 (Homo sapiens, UniProt O43364 129-215, R185K) (O43364 129-215 R185K): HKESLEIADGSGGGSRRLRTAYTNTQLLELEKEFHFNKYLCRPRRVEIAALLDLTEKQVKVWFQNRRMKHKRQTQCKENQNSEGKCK
Sequence of ALX4 (Q9H161 200-286): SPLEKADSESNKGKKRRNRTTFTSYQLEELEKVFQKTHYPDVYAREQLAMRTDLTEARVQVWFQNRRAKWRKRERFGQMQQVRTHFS
Sequence of HOXA4 (Homo sapiens, UniProt Q00056 201-287, R217L) (Q00056 201-287 R217L): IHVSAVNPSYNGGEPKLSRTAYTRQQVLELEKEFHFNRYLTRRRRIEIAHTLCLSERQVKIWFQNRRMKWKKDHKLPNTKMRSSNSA
Sequence of HOXB4 (Homo sapiens, UniProt P17483 148-234) (P17483 148-234): as the sequence (P17483 148-234 V174I) above, with I27V counted along it
Sequence of HOXA4 (Homo sapiens, UniProt Q00056 201-287, W262F) (Q00056 201-287 W262F): as the sequence (Q00056 201-287 R217L) above, with L17R, W62F counted along it
Sequence of PRRX1 (Homo sapiens, UniProt P54821 80-166) (P54821 80-166): as the sequence (P54821 80-166 F113S) above, with S34F counted along it
Sequence of HOXA2 (Homo sapiens, UniProt O43364 129-215, R185T) (O43364 129-215 R185T): as the sequence (O43364 129-215 R185K) above, with K57T counted along it

With CTAATTAC, the binding signal was 13.6 upbm affinity estimate (log intensity, higher = more binding, comparable within an allelic series) with HOXB4 [1]; 12.7 upbm affinity estimate (log intensity, higher = more binding, comparable within an allelic series) in the experiment with VENTX [2]; 14.4 upbm affinity estimate (log intensity, higher = more binding, comparable within an allelic series) with ALX4; 12 upbm affinity estimate (log intensity, higher = more binding, comparable within an allelic series) with PAX4 [3]; 11.5 upbm affinity estimate (log intensity, higher = more binding, comparable within an allelic series) with PRRX1 [4]; 12.7 upbm affinity estimate (log intensity, higher = more binding, comparable within an allelic series) with VENTX [5]. The binding signal with PAX4 [6] is 12.5 upbm affinity estimate (log intensity, higher = more binding, comparable within an allelic series); in the experiment with HOXA2 [7], 14.2 upbm affinity estimate (log intensity, higher = more binding, comparable within an allelic series); with HOXA4 [8], 12.7 upbm affinity estimate (log intensity, higher = more binding, comparable within an allelic series); in the experiment with HOXB4 [9], 14.4 upbm affinity estimate (log intensity, higher = more binding, comparable within an allelic series); in the experiment with PAX4 [10], 12.3 upbm affinity estimate (log intensity, higher = more binding, comparable within an allelic series); with HOXA2 [11], 14 upbm affinity estimate (log intensity, higher = more binding, comparable within an allelic series). The binding signal in the experiment with PAX4 [12] was 10.6 upbm affinity estimate (log intensity, higher = more binding, comparable within an allelic series); with MSX2 [13], 14.1 upbm affinity estimate (log intensity, higher = more binding, comparable within an allelic series); in the experiment with PAX4 [14], 11.1 upbm affinity estimate (log intensity, higher = more binding, comparable within an allelic series); with MSX2 [15], 13.8 upbm affinity estimate (log intensity, higher = more binding, comparable within an allelic series); with VAX1 [16], 14 upbm affinity estimate (log intensity, higher = more binding, comparable within an allelic series); with HOXA4 [17] it was 12.5 upbm affinity estimate (log intensity, higher = more binding, comparable within an allelic series). The binding signal in the experiment with PRRX1 [18] is 13.6 upbm affinity estimate (log intensity, higher = more binding, comparable within an allelic series); in the experiment with VAX1 [19], 14.1 upbm affinity estimate (log intensity, higher = more binding, comparable within an allelic series).
Turning to CAATTAAC, the binding signal in the experiment with HOXB4 [1] was 13.2 upbm affinity estimate (log intensity, higher = more binding, comparable within an allelic series); in the experiment with VENTX [2], 12.2 upbm affinity estimate (log intensity, higher = more binding, comparable within an allelic series); in the experiment with ALX4, 14 upbm affinity estimate (log intensity, higher = more binding, comparable within an allelic series); with PAX4 [3], 11.5 upbm affinity estimate (log intensity, higher = more binding, comparable within an allelic series); with PRRX1 [4] it was 11.3 upbm affinity estimate (log intensity, higher = more binding, comparable within an allelic series); with VENTX [5] it was 11.9 upbm affinity estimate (log intensity, higher = more binding, comparable within an allelic series). Further, the binding signal in the experiment with PAX4 [6] was 12.1 upbm affinity estimate (log intensity, higher = more binding, comparable within an allelic series); in the experiment with HOXA2 [7] it was 13.1 upbm affinity estimate (log intensity, higher = more binding, comparable within an allelic series); with HOXA4 [8], 12.4 upbm affinity estimate (log intensity, higher = more binding, comparable within an allelic series); with HOXB4 [9], 13.9 upbm affinity estimate (log intensity, higher = more binding, comparable within an allelic series); with PAX4 [10] it was 12 upbm affinity estimate (log intensity, higher = more binding, comparable within an allelic series); with HOXA2 [11], 13.3 upbm affinity estimate (log intensity, higher = more binding, comparable within an allelic series). Besides, the binding signal is 10.6 upbm affinity estimate (log intensity, higher = more binding, comparable within an allelic series) in the experiment with PAX4 [12]; 14 upbm affinity estimate (log intensity, higher = more binding, comparable within an allelic series) with MSX2 [13]; 10.9 upbm affinity estimate (log intensity, higher = more binding, comparable within an allelic series) in the experiment with PAX4 [14]; 13.6 upbm affinity estimate (log intensity, higher = more binding, comparable within an allelic series) in the experiment with MSX2 [15]; 12.8 upbm affinity estimate (log intensity, higher = more binding, comparable within an allelic series) with VAX1 [16]; 11.6 upbm affinity estimate (log intensity, higher = more binding, comparable within an allelic series) in the experiment with HOXA4 [17]. Further, the binding signal is 13.4 upbm affinity estimate (log intensity, higher = more binding, comparable within an allelic series) with PRRX1 [18] and 13 upbm affinity estimate (log intensity, higher = more binding, comparable within an allelic series) in the experiment with VAX1 [19].
As for TAATTGCA, the binding signal in the experiment with VENTX [2] was 11.8 upbm affinity estimate (log intensity, higher = more binding, comparable within an allelic series); with VENTX [5] it was 11.6 upbm affinity estimate (log intensity, higher = more binding, comparable within an allelic series); in the experiment with HOXA2 [7], 12.7 upbm affinity estimate (log intensity, higher = more binding, comparable within an allelic series); with HOXA4 [8], 11.9 upbm affinity estimate (log intensity, higher = more binding, comparable within an allelic series); in the experiment with HOXA2 [11] it was 13.4 upbm affinity estimate (log intensity, higher = more binding, comparable within an allelic series); with MSX2 [13] it was 13.9 upbm affinity estimate (log intensity, higher = more binding, comparable within an allelic series). For the same sequence, the binding signal with MSX2 [15] is 13.6 upbm affinity estimate (log intensity, higher = more binding, comparable within an allelic series); with VAX1 [16] it was 12.5 upbm affinity estimate (log intensity, higher = more binding, comparable within an allelic series); in the experiment with VAX1 [19] it was 12.4 upbm affinity estimate (log intensity, higher = more binding, comparable within an allelic series).
In the case of CAATTATC, the binding signal is 13 upbm affinity estimate (log intensity, higher = more binding, comparable within an allelic series) in the experiment with HOXB4 [1]; 11.7 upbm affinity estimate (log intensity, higher = more binding, comparable within an allelic series) with VENTX [2]; 13.8 upbm affinity estimate (log intensity, higher = more binding, comparable within an allelic series) in the experiment with ALX4; 11.3 upbm affinity estimate (log intensity, higher = more binding, comparable within an allelic series) with PRRX1 [4]; 12.4 upbm affinity estimate (log intensity, higher = more binding, comparable within an allelic series) with HOXA2 [7]; 11.9 upbm affinity estimate (log intensity, higher = more binding, comparable within an allelic series) in the experiment with HOXA4 [8]. The binding signal in the experiment with HOXB4 [9] is 13.6 upbm affinity estimate (log intensity, higher = more binding, comparable within an allelic series); with PAX4 [10], 11.8 upbm affinity estimate (log intensity, higher = more binding, comparable within an allelic series); in the experiment with HOXA2 [11], 13 upbm affinity estimate (log intensity, higher = more binding, comparable within an allelic series); with MSX2 [13], 13.9 upbm affinity estimate (log intensity, higher = more binding, comparable within an allelic series); in the experiment with MSX2 [15], 13.7 upbm affinity estimate (log intensity, higher = more binding, comparable within an allelic series); with HOXA4 [17], 11.2 upbm affinity estimate (log intensity, higher = more binding, comparable within an allelic series). Further, the binding signal in the experiment with PRRX1 [18] was 13.4 upbm affinity estimate (log intensity, higher = more binding, comparable within an allelic series).
In the case of CTAATTAG, the binding signal with HOXB4 [1] is 13.6 upbm affinity estimate (log intensity, higher = more binding, comparable within an allelic series); with VENTX [2] it was 13 upbm affinity estimate (log intensity, higher = more binding, comparable within an allelic series); with ALX4 it was 14.7 upbm affinity estimate (log intensity, higher = more binding, comparable within an allelic series); in the experiment with PAX4 [3] it was 12.5 upbm affinity estimate (log intensity, higher = more binding, comparable within an allelic series); with PRRX1 [4], 12 upbm affinity estimate (log intensity, higher = more binding, comparable within an allelic series); with VENTX [5], 12.8 upbm affinity estimate (log intensity, higher = more binding, comparable within an allelic series). The binding signal with PAX4 [6] is 13 upbm affinity estimate (log intensity, higher = more binding, comparable within an allelic series); in the experiment with HOXA2 [7], 14.2 upbm affinity estimate (log intensity, higher = more binding, comparable within an allelic series); with HOXA4 [8] it was 12.6 upbm affinity estimate (log intensity, higher = more binding, comparable within an allelic series); with HOXB4 [9], 14.2 upbm affinity estimate (log intensity, higher = more binding, comparable within an allelic series); with PAX4 [10], 13.1 upbm affinity estimate (log intensity, higher = more binding, comparable within an allelic series); with HOXA2 [11] it was 14.3 upbm affinity estimate (log intensity, higher = more binding, comparable within an allelic series). Further, the binding signal is 11.2 upbm affinity estimate (log intensity, higher = more binding, comparable within an allelic series) with PAX4 [12]; 14.2 upbm affinity estimate (log intensity, higher = more binding, comparable within an allelic series) in the experiment with MSX2 [13]; 11.8 upbm affinity estimate (log intensity, higher = more binding, comparable within an allelic series) with PAX4 [14]; 13.9 upbm affinity estimate (log intensity, higher = more binding, comparable within an allelic series) with MSX2 [15]; 14.1 upbm affinity estimate (log intensity, higher = more binding, comparable within an allelic series) with VAX1 [16]; 12.6 upbm affinity estimate (log intensity, higher = more binding, comparable within an allelic series) with HOXA4 [17]. Besides, the binding signal in the experiment with PRRX1 [18] was 13.7 upbm affinity estimate (log intensity, higher = more binding, comparable within an allelic series); with VAX1 [19], 14.3 upbm affinity estimate (log intensity, higher = more binding, comparable within an allelic series).
